Experimental findings from ChEMBL document CHEMBL4513216, “Probing the Open Global Health Chemical Diversity Library for Multistage-Active Starting Points for Next-Generation Antimalarials” (ACS Infect Dis, 2020) are described below.

The whole screen tested about 65,000 compounds, of which about 2,100 (3.2%) showed an effect of 50% or more. The median lay at about -52%. For the sample, strong results were picked, then their nearest neighbours and some compounds at random.

This assay has as its system Plasmodium falciparum. The experiment in a line: Screen against P. falciparum Asexual Blood Stage (ABS), at 5uM. It counts as functional, Dd2. Conditions: tested at 5 uM.
In the case of `O=C(Nc1ccccc1)C1CN(Cc2ccco2)CC12CCOCC2` (stereo not drawn), the INHIBITION was -3.58%. As to `CCc1ccccc1Nc1noc2c1CN(C(=O)c1ccn(C)n1)CC2`, the INHIBITION is -63.2%. In the case of `CC(C)C[C@H](N)C(=O)N1CCSc2ccccc2C1`, the INHIBITION is reported as 48%.

As to `CN1CCCn2c(nc(CNS(=O)(=O)C3CC3)cc2=O)C1`, the INHIBITION is given as -41.3%. The result for `c1ncn(CC2CCCN2Cc2cn3ccsc3n2)n1` (stereo not drawn) reads -64.9%; that for `CC(C)Cc1cc(-c2cc(-c3ccc[nH]3)nc(N)c2C#N)n[nH]1`, 61.3%. The result for `CN1CCN(C[C@H]2CC[C@@H](Cc3ccc4c(c3)OCO4)O2)CC1` reads -28.1%.

For the compound `Cn1cc(N2CCC3(CCCN(Cc4ccc(F)cc4)C3)C2=O)cn1` (stereo not drawn), the INHIBITION was -69.1%. The result for `CC(O)CN1CCN(Cc2csc(-c3ncccn3)n2)CC1` (stereo not drawn) reads -107%; that for `O=S(=O)(Nc1ccc(Oc2ccc3c(c2)OCO3)cc1)N1CCCCC1`, -59.9%; that for `Cn1ccnc1CN1CCC(c2ccnc(-c3cccc(O)c3)c2)C1` (stereo not drawn), 30.7%. The result for `CC(C)c1cc(NC(=O)c2ccc(C(=O)NC(C)(C)C)cc2)[nH]n1` reads 64%; that for `COC(=O)NCC(=O)N1CCC(c2cc3ccccc3[nH]2)CC1`, -109%; that for `CC(C)CS(=O)(=O)N1CCC2(CN(c3cccc(F)c3)C(=O)CN2C)C1` (stereo not drawn), -101%. The result for `CCCS(=O)(=O)N1CCC(NC(=O)c2cc3ccccc3s2)CC1` reads 7.92%; that for `Cn1cc(CNCCc2cccnc2)c(-c2cccnc2)n1`, -35.7%. `Cc1nccc(N[C@H]2CN(CCS(C)(=O)=O)C[C@@H]2C2CC2)n1`: the INHIBITION is reported as -88.4%. Regarding `CC(C)NC(=O)N1CCC2(CC1)C(=O)NCCN2Cc1ccccc1`, the INHIBITION is reported as -105%. As for `Cc1cnn(CC2CCCCN2C(=O)Cc2cn3ccsc3n2)c1` (stereo not drawn), the INHIBITION is -120%. The result for `Cc1cccc(C(C(=O)NC(C)(C)CN2CCCC2)N(C)C)c1` (stereo not drawn) reads 38.5%; that for `COc1cc(F)c(S(=O)(=O)N2CCN(C)Cc3ccccc32)cc1OC`, 13.8%. The result for `N#Cc1cn(C2CC2)c(=O)n(CC(O)c2ccccc2F)c1=O` (stereo not drawn) reads -128%; that for `Cc1cnn(CC(C)NCc2ccc(OCC(N)=O)cc2)c1` (stereo not drawn), -49.9%; that for `CN1CCN(c2cc(Sc3cccs3)nc(N)n2)CC1CCO` (stereo not drawn), -77.1%.

Turning to `CCC[C@@H]1CN(C(=O)c2cc(-c3cccs3)n(C)n2)C[C@H]1N(C)C`, the INHIBITION is on record as -63%. The result for `CCCc1cc(N2CCC(NCC3(O)CCCCC3)CC2)nc(C)n1` reads 8.94%; that for `Cc1nc(CN(C)C2CCN(CCC(=O)N3CCOCC3)C2)no1` (stereo not drawn), -30.8%; that for `COc1cccc(CN2CCCC2c2cncc(Nc3nncs3)n2)c1` (stereo not drawn), -8.54%. The result for `CNC(=O)c1ccc(CNc2ccncc2Cl)cc1` reads -24.6%; that for `CN1CCN(S(=O)(=O)c2cccc(F)c2)c2cnccc21`, 13.2%; that for `CN1CCCC1CNC(=O)CCOc1ccc(Cl)cc1` (stereo not drawn), 67.9%. Take `CC(C)COCCC(=O)NCc1cn2cc(Br)ccc2n1`: the INHIBITION is -27.3%. The result for `c1cn(Cc2ccc(N3CCCN(C4CCCC4)CC3)nc2)cn1` reads -80%; that for `CCCc1ccc(OCCNCc2ccco2)c(OC)c1`, 51.5%; that for `CC(C)n1cc(C(=O)NCCN(C)C)c2n[nH]c(=O)c-2c1`, -36.6%. The result for `CC(c1ccc(F)cc1F)N1CCN(CCC(=O)O)CC1` (stereo not drawn) reads -11.3%. In the case of `COCCO[C@H]1CCN(Cc2ccoc2)[C@H]1Cc1cccnc1`, the INHIBITION came to -10.4%.

Turning to `CC(C)Oc1cccc(CN2CCC(c3n[nH]c4ncccc34)CC2)c1`, the INHIBITION was -51.3%. On to `Cc1cnn(CCNCC(O)COc2ccc(F)cc2)c1` (stereo not drawn), for which the INHIBITION was determined as 47.3%. The result for `CCC(CC)C(=O)NCCC(=O)N1CCN(c2ccccn2)CC1` reads -123%; that for `Cn1nc2c(cc1=O)CN(Cc1coc(-c3ccccc3)n1)CC2`, -138%; that for `O=C(c1cscn1)N1CCc2c(COCC3CC3)cncc2C1`, -54.8%. Consider `Cc1cccc(C(=O)NC(CN2CCCC2=O)c2ccccc2)n1` (stereo not drawn), for which the INHIBITION is -161%.

On to `Cc1cc(-c2cnc(N3CCC(C(N)=O)CC3)nc2C(C)C)on1`, for which the INHIBITION is given as -7.12%. `Cc1nc(C)n(CC2CCCN2Cc2nnc(-c3ccco3)o2)n1` (stereo not drawn): the INHIBITION is recorded as -53.7%. `Cc1csc(CNC(=O)NCC(O)c2ccc(F)cc2)n1` (stereo not drawn): the INHIBITION is -12.9%.

Consider `CCc1ccc(CN(CCCn2ccnc2)Cc2ccc(C)s2)o1`, for which the INHIBITION is on record as 21.9%. The result for `Cc1ccc(CCN2CCCC23Cc2ccccc2CNC3=O)cc1` (stereo not drawn) reads -15.1%. The result for `CN1CCC(Oc2ccc(-n3ccnc3-c3nccn3C)cc2)CC1` reads -33.1%; that for `Cc1ccc(CN2CCCC3(COCCN(Cc4c[nH]nn4)C3)C2)s1` (stereo not drawn), 37.3%; that for `CNC(=O)CN1CCCC12CCN(C(=O)c1ccc(F)cc1)CC2`, -39%. The result for `Fc1ccc(C2(NCc3ccccc3)CCOCC2)cc1` reads 64.2%. `COc1cc(OC)cc(-c2cccc3c2OC(CN)C3)c1` (stereo not drawn): the INHIBITION came to 68.3%. For `CO[C@H]1CN(C(C)C)C[C@@H]1NC(=O)c1cc(-c2ccccc2F)n[nH]1`, the INHIBITION was -41.9%. The result for `CN(C)c1nc(O)cc(C2CCN(C(=O)Cc3ccccn3)C2)n1` (stereo not drawn) reads -107%; that for `O=C1N(Cc2ccc(F)c(F)c2)CCCC12CCN(C1CCCC1)C2` (stereo not drawn), 68.1%.

Take `CCc1nc(C2CCCN2CCCSC)no1` (stereo not drawn): the INHIBITION is 42.3%. The result for `CN(C)Cc1noc2c1CN(Cc1ccc[nH]1)CC2` reads -77.5%. With `CC(C)Nc1nc(N2CCCC2)nc2c1CN(C)CC2`, the INHIBITION is 48.5%.

For `Cc1ccccc1-c1cc(C(=O)N2CCCC(n3ccnc3C)C2)[nH]n1` (stereo not drawn), the INHIBITION was -29.5%. For `COc1cccc(CNCCc2cc(F)cc3c2OCOC3)c1OC`, the INHIBITION is recorded as 56.8%. `COc1ccc(-n2cccn2)c(CN2CCC3(CCCNC3)C2)c1` (stereo not drawn): the INHIBITION came out at 68.3%. Consider `Cc1ccc([C@]2(O)CC[C@H]3CN(Cc4cccc(Cl)c4Cl)C[C@H]32)nc1`, for which the INHIBITION was -9.78%. In the case of `Cc1cnc(C(=O)NC(CN2CCCC2=O)c2ccccc2)cn1` (stereo not drawn), the INHIBITION is listed as 69.6%.

For the compound `Cc1ccc(OCC(O)CN2CCC(Cn3cc(C)cn3)CC2)cc1` (stereo not drawn), the INHIBITION turned out to be -93.6%. Regarding `O=C(CCN1CCCC1)N1CC[C@@H](c2ccc3ccccc3c2)[C@H](O)C1`, the INHIBITION was 65.1%. The result for `CC(CNC(=O)c1ccc(=O)[nH]n1)N1CCc2ccccc21` (stereo not drawn) reads -120%. Turning to `O=C(c1ccc(COc2ccc(Cl)cc2)o1)N1N=CCC1(O)C(F)(F)F` (stereo not drawn), the INHIBITION was -121%.

As for `CC(O)CNc1c(NCc2ccco2)c(=O)c1=O` (stereo not drawn), the INHIBITION is -192%. Regarding `O=C(c1ccc(-n2cccn2)c(F)c1)N1CCCN2CCCC2C1` (stereo not drawn), the INHIBITION is on record as -23.2%.

On to `O=C([C@@H]1C[C@@H]2CCN(CCc3ccccc3)C[C@H]2O1)N1CCCC1`, for which the INHIBITION came out at -35%.

Take `COCCN(C)C(=O)Nc1ccc2c(ccn2CCOC)c1`: the INHIBITION is recorded as -178%. As for `Cc1cccc(NC(=O)c2[nH]nc(C(C)C)c2Br)n1`, the INHIBITION was 57.6%. The result for `N#Cc1ccc(C(=O)N2CCC(c3ncc[nH]3)CC2)cn1` reads -111%.

For `Cc1nn(C)c(C)c1C(=O)NC(C)CC(=O)c1cccs1` (stereo not drawn), the INHIBITION is given as -35.4%. In the case of `CC(C)n1nc(CN2CCCC2)c2c1CN(CC1CC1)CC2`, the INHIBITION amounted to 55.7%. Take `COCc1nn(C(C)C)c2c1CCN(Cc1ccc(C)o1)C2`: the INHIBITION is on record as -31%.

As for `c1cnc(-c2noc(C3CN(Cc4ccc5c(c4)CCO5)C3)n2)cn1`, the INHIBITION is given as 4.79%. The result for `Cc1cc2ccccc2n1CCC(=O)N1CCCC2(CC1)CNC(=O)O2` (stereo not drawn) reads 21.3%; that for `CN(CCc1ccccc1)Cc1c(C2CCNCC2)[nH]c2ncccc12`, 54.6%.

Turning to `Cc1ccc(CN(Cc2nc3c(cnn3C)c(=O)[nH]2)C(C)C)s1`, the INHIBITION is on record as -67.1%. The result for `COCC(O)CNC(=O)Nc1ccc(Cl)cc1-n1cccc1` (stereo not drawn) reads -45.8%; that for `Cc1cc2n(n1)CCN(c1nc(N)nc3c1CCNCC3)C2`, -75.3%; that for `CC(C)CNC(=O)C1(Cc2ccccc2-c2ccccc2)CCNC1` (stereo not drawn), 52%.

As for `O=C1C(N2CC[C@@H](O)C2)CCCN1Cc1cccc(C(F)(F)F)c1` (stereo partly drawn), the INHIBITION is recorded as -51.6%. In the case of `Cn1cc(CNCCn2cccn2)c(-c2cccnc2)n1`, the INHIBITION was -42%. The result for `Cc1cc(-c2cnc(N3CCCCCC3)nc2-c2cccnc2C)on1` reads 3.45%; that for `CCc1noc(C2CCCCN2C(=O)c2ccccc2)n1` (stereo not drawn), -89.7%. For the compound `CC(C)c1nsc(N2CCCOCC2)n1`, the INHIBITION was -47.6%. The result for `O=C1OCCN1Cc1ncnn1Cc1c(F)cccc1Cl` reads -76.9%; that for `CN(C(=O)NCc1ccncc1)C1CCN(c2ccccc2)C1=O` (stereo not drawn), -128%.

For the compound `O=S(=O)(NCCCn1cncn1)c1ccc2c(c1)CCCC2`, the INHIBITION is -159%. The result for `COc1ccc(C)cc1NC(=O)Nc1cnc(N2CCCC2)nc1` reads -26.2%. Take `N#CCCN(C(=O)CN1CCCC1c1ccsc1)c1ccccc1F` (stereo not drawn): the INHIBITION is given as 69.7%. The result for `Nc1ccc(CC2CCCN(Cc3c[nH]cn3)C2)nn1` (stereo not drawn) reads -87%; that for `O=C(c1ccc(Cl)cc1)N1CCC(N2CCNC2=O)CC1`, -169%; that for `O=C(CC1CC1)N1CC[C@H]2[C@@H]1CCC(=O)N2c1cccnc1`, -27.5%. With `CCn1nccc1CN(C)C(=O)Cn1nc(C)cc1C`, the INHIBITION amounted to -52.5%. Take `Fc1ccc(N2CCCN(c3ccc(Cn4ccnc4)cn3)CC2)cc1`: the INHIBITION stood at 60.2%. For `CC(=O)N1[C@H](CN(C)C)C[C@@H]2CN(C(=O)c3cccn3C)CC[C@@H]21`, the INHIBITION is 56.5%.

In the case of `COCCOCC1(CNCc2ccc(F)cc2)C[C@@H](O)[C@@H](O)C1` (stereo partly drawn), the INHIBITION came out at 63.6%. The result for `COc1ccccc1OCC(=O)NS(=O)(=O)c1ccc(Br)s1` reads -26.8%; that for `O=C(c1ccco1)N1CCCC(c2cc(C(F)(F)F)n3ncnc3n2)C1` (stereo not drawn), 4.5%; that for `O=C(NC1CCCN(CCCc2ccccc2)C1)c1ccncc1` (stereo not drawn), -29.1%. Turning to `c1ccc(CN2CCn3c(Cn4cncn4)cnc3C2)nc1`, the INHIBITION was -53.9%. The result for `CN1C[C@H](c2ccccc2)[C@H]2CN(C(=O)Cc3ccc(O)cc3)CC[C@H]21` reads 58%; that for `CC(=O)N1CCC(NCc2cccnc2N(C)Cc2ccccc2)CC1`, -57.8%. The result for `COc1ccc(CN(C)CC(O)COCc2ccccc2Cl)c(OC)c1` (stereo not drawn) reads -5.65%.
